# In all, about 140,000 sequences were measured (“enrichment ratio after two sorts for PhoP signalling”: median about 0, highest 2% from about 11 on). Only a selection was taken, and the highest values are over-represented in it overall.
# B1: PhoQ; a variant is named by its letters at X, in order, P23837 (parent)
# chain: MKKLLRLFFPLSLRVRFLLATAAVVLVLSLAYGMVALIGYSVSFDKTTFRLLRGESNLFYTLAKWENNKLHVELPENIDKQSPTMTLIYDENGQLLWAQRDVPWLMKMIQPDWLKSNGFHEIEADVNDTSLLLSGDHSIQQQLQEVREDDDDAEMTHSVAVNVYPATSRMPKLTIVVVDTIPVELKSSYMVWSWFIYVLSANLLLVIPLLWVAAWWSLRPIEALAKEVRELEEHNRELLNPATTRELTSLVRNLNRLLKSERERYDKYRTTLTDLTHSLKTPLXXLQXXLRSLRSEKMSVSDAEPVMLEQISRISQQIGYYLHRASMRGGTLLSRELHPVAPLLDNLTSALNKVYQRKGVNISLDISPEISFVGEQNDFVEVMGNVLDNACKYCLEFVEISARQTDEHLYIVVEDDGPGIPLSKREVIFDRGQRVDTLRPGQGVGLAVAREITEQYEGKIVAGESMLGGARMEVIFGRQHSAPKDE
# Variants of: B1
# Assay: enrichment ratio after two sorts for PhoP signalling (ratio (wild type AVST 3.29)); higher = more functional
# Conditions: with PhoP (E. coli)
row,Variant,enrichment ratio
1,QSCS,≤ 0.25
2,SYVA,≤ 0.25
3,GMCC,≤ 0.25
4,FQGH,≤ 0.25
5,NRAM,≤ 0.25
6,KRFS,≤ 0.25
7,CNWS,≤ 0.25
8,RPDF,≤ 0.25
9,KFLF,≤ 0.25
10,SCDN,≤ 0.25
11,PMCH,≤ 0.25
12,LCTA,≤ 0.25
13,TSHE,5.88
14,MMTA,≤ 0.25
15,WITI,≤ 0.25
16,TSEI,15.3
17,TSTI,22
18,KSHF,≤ 0.25
19,KSEI,≤ 0.25
20,MMTI,≤ 0.25
21,TSHF,13.4
22,WSEI,≤ 0.25
23,TSTA,14.2
24,LGWN,≤ 0.25

row,Variant,enrichment ratio
1,TWGR,≤ 0.25
2,FHQM,≤ 0.25
3,TARV,≤ 0.25
4,QSIY,≤ 0.25
5,KSHQ,≤ 0.25
6,TSHQ,11.8
7,THHQ,≤ 0.25
8,DFQV,≤ 0.25
9,WHCG,≤ 0.25
10,AQLN,31.6
11,AQLA,19
12,AQTS,12.8
13,AQTC,9.55
14,AQLT,8.16
15,AQLS,10.2
16,AQCN,4.1
17,AQNL,≤ 0.25
18,AQTK,≤ 0.25
19,FEWS,≤ 0.25
20,RCQR,≤ 0.25
21,FLMM,1.72
22,YNDD,≤ 0.25
23,IFQD,≤ 0.25
24,AKFS,≤ 0.25

row,Variant,enrichment ratio
1,NNCV,≤ 0.25
2,HACH,≤ 0.25
3,TMCV,13.2
4,TMMH,5.83
5,TMIE,≤ 0.25
6,EMCG,≤ 0.25
7,TMCH,15.9
8,TMPE,≤ 0.25
9,DMCV,≤ 0.25
10,TMCG,15
11,TMCE,21.2
12,KMCG,≤ 0.25
13,NTFT,≤ 0.25
14,DACN,≤ 0.25
15,YKFT,≤ 0.25
16,VRAW,≤ 0.25
17,EVCN,≤ 0.25
18,PEAM,≤ 0.25
19,EYVE,≤ 0.25
20,HGYS,≤ 0.25
21,QTTN,≤ 0.25
22,SFNA,≤ 0.25
23,MWTS,≤ 0.25
24,PLKT,≤ 0.25

row,Variant,enrichment ratio
1,RNTM,≤ 0.25
2,WPSM,≤ 0.25
3,TMSE,15.9
4,TMNE,≤ 0.25
5,DMSE,≤ 0.25
6,TMPA,≤ 0.25
7,TMWI,≤ 0.25
8,TMGE,14.8
9,TMKE,13.6
10,TMCS,16.8
11,NMKE,≤ 0.25
12,MMSE,≤ 0.25
13,THGE,≤ 0.25
14,NHGE,≤ 0.25
15,DFCK,≤ 0.25
16,IFAG,≤ 0.25
17,ECNL,≤ 0.25
18,KFQG,≤ 0.25
19,GWTL,≤ 0.25
20,DYTL,≤ 0.25
21,YESY,≤ 0.25
22,RHIC,0.278
23,ATKV,≤ 0.25
24,IHFF,≤ 0.25

row,Variant,enrichment ratio
1,YYCV,≤ 0.25
2,TMCI,12.4
3,DMCT,≤ 0.25
4,TMCK,3.91
5,NMCT,≤ 0.25
6,TMCT,19.5
7,TMCA,8.5
8,YSWE,≤ 0.25
9,AFNE,≤ 0.25
10,WHNP,≤ 0.25
11,SQAG,25.9
12,SPAG,≤ 0.25
13,KYAG,≤ 0.25
14,SFAG,0.768
15,SEAG,12.1
16,DPAG,≤ 0.25
17,SAAG,14.1
18,STAG,9.55
19,SAVG,0.763
20,RRVI,≤ 0.25
21,FDPS,≤ 0.25
22,DHTW,≤ 0.25
23,SYHG,≤ 0.25
24,STMG,9.85

row,Variant,enrichment ratio
1,SYEG,≤ 0.25
2,SQMG,20.8
3,KYIG,≤ 0.25
4,SYIG,11.3
5,SYMG,12.5
6,SDIG,≤ 0.25
7,DPMG,≤ 0.25
8,WYLE,≤ 0.25
9,LKTQ,≤ 0.25
10,HHMC,≤ 0.25
11,FFEW,≤ 0.25
12,SADI,≤ 0.25
13,SNGG,7.77
14,TNLA,8.08
15,RGND,≤ 0.25
16,IQNG,≤ 0.25
17,NGNG,≤ 0.25
18,TGNG,23.3
19,AQNG,28.2
20,NQNG,≤ 0.25
21,PGNG,≤ 0.25
22,VKSA,≤ 0.25
23,NIRT,≤ 0.25
24,AVYH,0.253

row,Variant,enrichment ratio
1,INLE,≤ 0.25
2,CTTL,≤ 0.25
3,LTTL,≤ 0.25
4,GVTL,8.09
5,FVTL,1.5
6,SSTL,14
7,DITL,≤ 0.25
8,SFTL,1.44
9,SRTL,0.897
10,KYTL,≤ 0.25
11,SITL,18.5
12,GMTL,15.2
13,TTTL,13.4
14,MWFH,≤ 0.25
15,PGWI,≤ 0.25
16,ESFA,≤ 0.25
17,HNYP,≤ 0.25
18,MKHE,≤ 0.25
19,GLGE,≤ 0.25
20,GQQP,≤ 0.25
21,FLMS,≤ 0.25
22,ANVH,≤ 0.25
23,SQTL,12.3
24,SNTL,14.6

row,Variant,enrichment ratio
1,FQTL,1.49
2,GTTL,11.7
3,TWTL,≤ 0.25
4,MNTL,3.28
5,FTTL,3.67
6,WNTL,≤ 0.25
7,IQTL,≤ 0.25
8,TNTL,14
9,GNTL,6.85
10,QCRR,≤ 0.25
11,NVGP,≤ 0.25
12,SGTL,7.51
13,WPCQ,≤ 0.25
14,HKKN,≤ 0.25
15,PVRE,≤ 0.25
16,NYRG,≤ 0.25
17,TCTL,20.7
18,WLTL,0.379
19,SVTL,12.2
20,KFTL,≤ 0.25
21,SCTL,14.2
22,VCTL,6.03
23,PLTL,≤ 0.25
24,KCTL,≤ 0.25

row,Variant,enrichment ratio
1,SLTL,15.2
2,SVWL,≤ 0.25
3,FCTL,≤ 0.25
4,EAPT,≤ 0.25
5,TVGM,10.4
6,MWTK,≤ 0.25
7,AEKL,≤ 0.25
8,ARYC,≤ 0.25
9,ESWQ,≤ 0.25
10,HSSR,≤ 0.25
11,LRFQ,≤ 0.25
12,VLTL,3.19
13,STTL,16.6
14,SETL,14.8
15,NETL,≤ 0.25
16,TLTL,14.1
17,YTTL,3.18
18,FLTL,0.273
19,QETL,≤ 0.25
20,ITTL,0.464
21,MHRQ,≤ 0.25
22,GSPC,≤ 0.25
23,QHLF,≤ 0.25
24,RLFC,≤ 0.25

row,Variant,enrichment ratio
1,NYDD,≤ 0.25
2,RDCN,≤ 0.25
3,EACS,≤ 0.25
4,MLAN,≤ 0.25
5,MEYQ,≤ 0.25
6,MLYQ,18.8
7,KCYQ,≤ 0.25
8,MLYD,≤ 0.25
9,NCYQ,≤ 0.25
10,MCYQ,17.2
11,MADQ,≤ 0.25
12,VHFE,≤ 0.25
13,ESLL,0.525
14,ELNQ,≤ 0.25
15,MNMI,4
16,LNML,2.48
17,GNML,12.2
18,TNML,1.41
19,GGML,15.7
20,GQML,7.95
21,YNNL,≤ 0.25
22,YNML,13.9
23,YNSK,≤ 0.25
24,VGML,8.33

row,Variant,enrichment ratio
1,GIML,8.24
2,MNML,24.9
3,SKFF,≤ 0.25
4,ALTN,7.81
5,SRAG,≤ 0.25
6,IRNN,≤ 0.25
7,KMTD,≤ 0.25
8,DIIE,≤ 0.25
9,HEPC,≤ 0.25
10,YNTI,≤ 0.25
11,GRQY,≤ 0.25
12,MVCL,4.31
13,MVPL,≤ 0.25
14,VNML,14.6
15,VNSK,≤ 0.25
16,TGML,12.2
17,NGML,≤ 0.25
18,HGML,21.6
19,MVML,11.9
20,HIML,≤ 0.25
21,VNNL,≤ 0.25
22,RGML,≤ 0.25
23,HFML,≤ 0.25
24,YQHI,≤ 0.25

row,Variant,enrichment ratio
1,FWLA,≤ 0.25
2,TCLH,1.39
3,SHYK,≤ 0.25
4,DMSQ,≤ 0.25
5,IDIQ,≤ 0.25
6,RRTP,≤ 0.25
7,MAIN,≤ 0.25
8,GTWQ,≤ 0.25
9,EFQI,≤ 0.25
10,GVML,13.4
11,GTML,12.6
12,FGML,22.9
13,FGDL,≤ 0.25
14,GYML,≤ 0.25
15,PVML,≤ 0.25
16,PWML,≤ 0.25
17,GCML,3.33
18,QGML,6.23
19,SCGR,≤ 0.25
20,GTVR,≤ 0.25
21,SFSS,≤ 0.25
22,VDHN,≤ 0.25
23,ILLE,≤ 0.25
24,DHMC,≤ 0.25

row,Variant,enrichment ratio
1,FYNT,≤ 0.25
2,ANLF,10.7
3,KIQT,≤ 0.25
4,ISLD,≤ 0.25
5,ETRK,≤ 0.25
6,RGAM,≤ 0.25
7,NHAM,≤ 0.25
8,THAM,18.6
9,QGAM,13
10,TGAM,13
11,TRAM,15.1
12,NGAM,≤ 0.25
13,SRAM,≤ 0.25
14,QGWM,9.7
15,VRAM,≤ 0.25
16,FFAM,≤ 0.25
17,SHAM,8.88
18,EKVL,≤ 0.25

# Reference: a collection of fitness landscapes (doi:10.1126/science.1257360)
